Bioassay records as filed in PubChem.
Hits are enriched below; roughly 2.2% of the tested compounds scored in any of these assays.
EBV LMP1 NFkB: Epstein-Barr LMP1 NF-kappaB reporter inhibition. LMP1-induced NF-kappaB luciferase reporter cells, luminescence. inhibition, % at 12.5 µM. hit rate 0.69% among 350,000; in the data active = inhibition above about 41%;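 note: 0% = neutral control wells and 100% = reference inhibitor control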
TRPM1 prom inh: inhibitors of MITF-driven TRPM1 promoter in melanoma cells; AID 488899; inhibition, % at 12.5 µM; hit rate 0.83% among 330,000; SK-MEL-5 TRPM1 promoter luciferase, 24 h;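 active = mean inhibition across replicates of 60% or more, whatever share of single replicates reaches that level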
Shn3 3UTR inh: inhibitors of Schnurri-3 3'UTR reporter in osteoblasts; Clone20 osteoblast Shn3 3'UTR firefly luciferase, 24 h; inhibition, % at 12.5 µM; hit rate 0.52% among 360,000; AID 588674;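 active = mean inhibition of at least 75% with every replicate also reaching 75%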;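 note: 0% = median of neutral control wells and 100% = pilot-screen positive control compound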
LGR2 inh: Drosophila LGR2 receptor signaling inhibition; inhibition, % at 9.99 µM; hit rate 0.35% among 380,000; HEK293 LGR2, CRE-luciferase, bursicon-stimulated, 4 h;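 active = drop in luminescence signal, shown as inhibition above about 50% in the replicate tests, limit read from the data, passing the limit was not always enough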;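 note: agonist challenge used bursicon conditioned medium at about half maximal strength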
PAX8 inh HTS: lowers PAX8-driven luciferase in RMG-I cells | RMG-I TPO-luciferase reporter, SteadyGlo, 24 h | inhibition, % at 12.6 µM | hit rate 1.2% among 360,000;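 active = mean replicate inhibition at least 60% with every replicate also reaching 60%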;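 note: luciferase light reporting Pax8 driven TPO promoter activity; plate controls were median of neutral control wells for no effect and mitoxantrone controls for full effect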
EWS-Fli block: blocks EWS/Fli oncoprotein-driven transcription. A673 NR0B1-luciferase reporter, viability-normalised. inhibition, % at 12.6 µM. hit rate 0.67% among 350,000. AID 651661;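 active = mean inhibition of at least 50% after viability correction, with every replicate also passing that limit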;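 note: firefly luciferase signal divided by Alamar Blue viability fluorescence both relative to DMSO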
An asterisk follows results filed as active.

For COc1cc(NCCCCCCN)c2ncccc2c1OC the results were EBV LMP1 NFkB 56*, TRPM1 prom inh 8, Shn3 3UTR inh 7, LGR2 inh 2, PAX8 inh HTS 19 and EWS-Fli block -52.
For N#C[C@@H]1[C@H](c2ccc(C#Cc3cccc(F)c3)cc2)[C@@H](CO)N1C(=O)C1CCC1 the results were LGR2 inh 72*, PAX8 inh HTS 23 and EWS-Fli block 15.
CN(C)C(=O)C[C@H]1CC[C@H]2[C@@H](COC[C@H](O)CN2Cc2ccc(C(F)(F)F)cc2)O1 was read as LGR2 inh 19, PAX8 inh HTS -1 and EWS-Fli block -9.
`CO[C@H]1CN(C)C(=O)c2ccc(NS(=O)(=O)c3cn(C)cn3)cc2OC[C@H](C)N(CC2CC2)C[C@H]1C` gave LGR2 inh 9, PAX8 inh HTS -14 and EWS-Fli block -1.
`CC(C)NC(=O)NCC[C@H]1CC[C@H](NS(=O)(=O)c2ccccc2)[C@H](CO)O1` gave LGR2 inh 9 and EWS-Fli block 0.
O=C(Nc1ccc(C(F)(F)F)cc1)Nc1ccc2c(c1)[C@H]1C[C@@H](CC(=O)N3CCc4ccccc4C3)O[C@H](CO)[C@H]1O2 was read as LGR2 inh 17, PAX8 inh HTS 98* and EWS-Fli block 3.
`COC(=O)c1cscc1S(=O)(=O)Cc1ccccc1` gave EBV LMP1 NFkB -1, TRPM1 prom inh -8, Shn3 3UTR inh 5, LGR2 inh 11, PAX8 inh HTS 15 and EWS-Fli block -8.
CCOc1ccc(C(=O)Nc2cccc(-c3nc4ccccc4[nH]3)c2C)cc1[N+](=O)[O-] was read as EBV LMP1 NFkB 7, TRPM1 prom inh 1, Shn3 3UTR inh 13, LGR2 inh -16, PAX8 inh HTS 13 and EWS-Fli block 83*.
Cn1cc(S(=O)(=O)N2CCc3ccccc32)cc1C(=O)NC(C)(C)C was read as EBV LMP1 NFkB 13, TRPM1 prom inh 29, Shn3 3UTR inh 89*, LGR2 inh 16, PAX8 inh HTS 31 and EWS-Fli block 21.
Cc1noc(C)c1S(=O)(=O)N(C)C[C@@H]1OCCCC[C@H](C)Oc2ccc(NS(=O)(=O)c3ccc(Cl)cc3)cc2C(=O)N([C@H](C)CO)C[C@@H]1C was read as LGR2 inh 2, PAX8 inh HTS 87* and EWS-Fli block 13.
For Cc1ccc(C)c(Cn2c(O)c(N=NC(=S)Nc3ccccc3F)c3ccccc32)c1 the results were EBV LMP1 NFkB 45*, TRPM1 prom inh 21, Shn3 3UTR inh 55, LGR2 inh 41, PAX8 inh HTS 34 and EWS-Fli block 37.
`O=c1c(Cl)c(Cl)cnn1Cc1nnc(-c2ccc(Cl)cc2)o1` gave EBV LMP1 NFkB -82, TRPM1 prom inh 87*, Shn3 3UTR inh 65, LGR2 inh 104*, PAX8 inh HTS 55 and EWS-Fli block 18.
`Cc1cccc(C)c1-c1ccc(CN2C(CC(C)C)C(=O)N(Cc3cn(CC4CCCCC4)nn3)CCS2(=O)=O)cc1` (stereo unspecified) gave EBV LMP1 NFkB 1, TRPM1 prom inh 13, Shn3 3UTR inh 9, LGR2 inh 0, PAX8 inh HTS 70* and EWS-Fli block 0.
COc1ccc(CC(=O)Nc2nc3ccccc3[nH]2)cc1 was read as EBV LMP1 NFkB -3, TRPM1 prom inh -3, Shn3 3UTR inh -29, LGR2 inh 8, PAX8 inh HTS -44 and EWS-Fli block -13.
`O=C([C@H]1[C@H](CO)[C@H]2Cn3c(ccc(-c4cccc(F)c4)c3=O)[C@H]2N1Cc1cocn1)N1CCCCC1` gave LGR2 inh -1, PAX8 inh HTS -2 and EWS-Fli block -3.
Screening CO[C@@H]1CN(C)C(=O)c2ccc(NC(=O)c3ccc(F)cc3)cc2OC[C@H](C)N(C(=O)CN(C)C)C[C@H]1C returned LGR2 inh 3 and EWS-Fli block 5.
Screening COc1cccc(NC(=O)c2ccccc2)c1 returned EBV LMP1 NFkB -6, TRPM1 prom inh -99, Shn3 3UTR inh 2, LGR2 inh -41, PAX8 inh HTS -146 and EWS-Fli block -91.
For CC1(C)CC[C@]2(C(=O)O[C@@H]3OC(CO)[C@@H](O)[C@H](O)[C@H]3O)CC[C@]3(C)C(=CCC4[C@@]5(C)CC[C@H](O[C@@H]6OC(C(=O)O)[C@@H](O)[C@H](O)[C@H]6O)C(C)(C)C5CC[C@]43C)[C@@H]2C1 (stereo partly specified) the results were EBV LMP1 NFkB -33, TRPM1 prom inh 2, Shn3 3UTR inh -15, LGR2 inh 12, PAX8 inh HTS -7 and EWS-Fli block 4.
C[C@@H]1CN([C@H](C)CO)C(=O)c2cc(NC(=O)CCN3CCOCC3)ccc2O[C@H]1CN(C)Cc1ccc(-c2ccccc2)cc1 was read as LGR2 inh -7 and PAX8 inh HTS -13.
O=C(C[C@H]1CC[C@H]2[C@@H](COC[C@H](O)CN2Cc2nccs2)O1)NCc1ccccc1 was read as LGR2 inh -7, PAX8 inh HTS -6 and EWS-Fli block 2.
